A selection: hits, their analogues and other compounds. The true share with any hit is near 2.4%.
Pol kappa inh-1 – blocks human DNA polymerase kappa activity. AID 588579. purified Pol kappa, fluorescent DNA synthesis assay, 10 min. 400,000 tested, 0.53% active. Q9UBT6. Potency, µM (titrated, usually from 107 µM), for inactives: at the top dose activity, negative = inhibition, most hits filed as inhibitors; further: potency means the concentration at half of the fitted maximal effect; on the % scale 0 is the no-effect control and ±100 the full control effect
Target sequence (Q9UBT6 whole entry, looked up): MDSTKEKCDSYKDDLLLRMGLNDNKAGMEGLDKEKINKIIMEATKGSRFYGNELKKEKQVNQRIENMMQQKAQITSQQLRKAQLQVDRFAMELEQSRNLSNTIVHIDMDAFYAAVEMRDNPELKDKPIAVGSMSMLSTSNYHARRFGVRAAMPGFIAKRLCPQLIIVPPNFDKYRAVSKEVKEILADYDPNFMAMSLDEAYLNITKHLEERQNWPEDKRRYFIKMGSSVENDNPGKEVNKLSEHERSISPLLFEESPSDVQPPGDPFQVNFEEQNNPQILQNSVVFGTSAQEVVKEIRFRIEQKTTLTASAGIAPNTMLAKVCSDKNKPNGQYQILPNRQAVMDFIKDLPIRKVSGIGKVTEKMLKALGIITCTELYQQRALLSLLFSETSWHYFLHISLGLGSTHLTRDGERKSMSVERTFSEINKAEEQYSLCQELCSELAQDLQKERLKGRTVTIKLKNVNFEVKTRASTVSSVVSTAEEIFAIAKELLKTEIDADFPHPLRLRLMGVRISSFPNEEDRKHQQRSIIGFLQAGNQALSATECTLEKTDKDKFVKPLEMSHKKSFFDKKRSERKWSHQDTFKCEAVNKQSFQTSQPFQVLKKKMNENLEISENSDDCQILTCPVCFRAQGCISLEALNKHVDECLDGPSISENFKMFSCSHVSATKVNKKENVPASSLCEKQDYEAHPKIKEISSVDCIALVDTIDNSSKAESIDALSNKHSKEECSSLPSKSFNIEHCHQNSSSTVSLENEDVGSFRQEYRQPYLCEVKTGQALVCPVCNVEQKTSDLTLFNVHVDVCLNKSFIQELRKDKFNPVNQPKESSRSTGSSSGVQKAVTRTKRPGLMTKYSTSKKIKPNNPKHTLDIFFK
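Kinetic fluorescence readout at 0 and 10 min followed reaction start with substrate at 50 nM final. Beforehand, enzyme (10 nM Pol kappa) stood 15 min with compound at room temperature; buffer-only wells were negative controls.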
TDP1 block – inhibitors of human tyrosyl-DNA phosphodiesterase TDP1. Q9NUW8. recombinant TDP1, AlphaScreen DNA substrate cleavage. Potency, µM (top dose mostly 130 µM), for inactives: at the highest dose activity change, negative = inhibition, actives largely listed as inhibitors. 350,000 tested, 0.28% active; further: potency means the concentration at half of the fitted maximal effect; on the % scale 0 is the no-effect control and ±100 the full control effect; nearly all actives have a fitted effect of over 40% in size
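Recombinant E. coli-expressed Tdp1 (1 nM) preincubated with compound 15 min at RT, then 5'-biotin/3'-phosphotyrosine-FITC DNA substrate (15 nM) added for 5 min. AlphaScreen beads (10 ug/ml) added, 10 min RT; tyrosine-FITC cleavage read as signal loss.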
POLI inh – DNA polymerase iota (human) inhibition | 390,000 tested, 1% active | AID 588590 | Pol iota fluorescent replication assay, 10 min | Potency, µM (titrated, usually from 115 µM), for the others: top-dose activity, negative = inhibition, actives largely listed as inhibitors; further: potency means the concentration at half of the fitted maximal effect
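Pol iota at 10 nM preincubated 15 min with compounds at room temperature; reaction started with fluorescent substrate, 50 nM final. Fluorescence read kinetically at 0 and 10 min; buffer-only wells as negative control.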
Pol beta inh – blocks human DNA polymerase beta activity; Potency, µM (top dose mostly 114 µM), for inactives: top-dose activity change, negative = inhibition, hits mostly inhibitors; 340,000 tested, 1.3% active; P06746; Pol beta primer extension/strand displacement, fluorescence kinetic; further: potency means the concentration at half of the fitted maximal effect; on the % scale 0 is the no-effect control and ±100 the full control effect
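10 nM enzyme + cpd, 15 min RT; start with substrate 50 nM final; read 0 min and after 10 min RT. Corrected, normalized data; 4-parameter Hill curve fit.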
FEN1 inhibitor – human FEN1 inhibition; 390,000 tested, 0.35% active; Recombinant FEN1 flap cleavage, fluorescence, 15 min; AID 588795; Potency, µM (highest dose often 114 µM), for inactives: at the top dose activity change, negative = inhibition, actives largely listed as inhibitors; further: potency means the concentration at half of the fitted maximal effect; on the % scale 0 is the no-effect control and ±100 the full control effect; nearly all actives have a fitted effect of over 65% in size
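Nuclease activity of 10 nM FEN1 was measured after 15 min of room-temperature exposure to titrated compounds, by adding 50 nM flap substrate and reading plates at 0 and 15 min.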
Pol eta inh-1 – blocks human DNA polymerase eta activity | Q9Y253 | Potency, µM (top dose mostly 114 µM), without a hit: at the top dose activity change, negative = inhibition, actives largely listed as inhibitors | recombinant Pol eta, fluorescent DNA replication assay | 390,000 tested, 1.2% active; further: potency means the concentration at half of the fitted maximal effect; on the % scale 0 is the no-effect control and ±100 the full control effect
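Fluorescent replication assay: 50 nM final substrate added after a 15 min room-temperature compound preincubation with 10 nM enzyme. Signal taken at 0 min and again at 10 min.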
GALK inh confirm – galactokinase (human) inhibition, confirmation; shares compounds with Pol eta inh-1; purified GALK, Kinase-Glo ATP depletion luminescence; Potency, µM (top dose mostly 115 µM), for inactives: at the highest dose activity, negative = inhibition, actives largely listed as inhibitors; 150 tested, 70% active
GALK redox cs – generates H2O2 by redox cycling, flagging GALK artifacts | 150 tested, 40% active | Potency, µM (top dose mostly 115 µM), inactives show top-dose activity change, negative = H2O2 signal, usual class: inhibitors | Phenol red-HRP H2O2 redox cycling, absorbance 600 nm | shares compounds with Pol eta inh-1
HEK293 viability – counter-screen for GALK inhibitors: HEK293 cell cytotoxicity. HEK-293 viability, ATP luminescence (CellTiter-Glo), 24/48 h. AID 2547. 170 tested, 10% active. shares compounds with Pol eta inh-1. Potency, µM (doses to about 46.1 µM), for the others: top-dose activity change, negative = cytotoxicity, usual class: inhibitors; further: potency means the concentration at half of the fitted maximal effect; on the % scale 0 is the no-effect control and ±100 the full control effect
Pol kappa inh-2 – Pol kappa (human) inhibition, cherry-pick confirmation; purified Pol-kappa, fluorescent strand-displacement substrate; AID 720501; shares compounds with Pol eta inh-1; 920 tested, 76% active; Potency, µM, hits mostly inhibitors; further: potency means the concentration at half of the fitted maximal effect
Pol eta inh-2 – confirmation of human DNA polymerase eta inhibitors; shares compounds with Pol eta inh-1; Pol eta primer extension, TAMRA/BHQ fluorescence, 10 min; Potency, µM, actives largely listed as inhibitors; 2,600 tested, 64% active; further: potency means the concentration at half of the fitted maximal effect
Active calls of the source: *; ? = inconclusive; nt = no result given; ! = repeats disagree; [ ] = dose if it differs, or a comment. The call rests on the fitted dose curve; in most records, active means well fitted curve in the direction sought with a large enough effect; inconclusive means small, poorly fitted or top-dose-only effect, or another doubt; inactive means no such curve, though single readings can be large; an effect the other way counts as inactive or inconclusive.

SMILES	Pol kappa inh-1	TDP1 block	POLI inh	Pol beta inh	FEN1 inhibitor	Pol eta inh-1	Pol eta inh-2	others
Cc1oc2ccc(O)c(CN(C)Cc3ccccc3)c2c1C(=O)Nc1cccc(C(F)(F)F)c1	1%	4%	-26%	?	-18%	-10%	nt
O=C1Nc2c(Cl)cc(Cl)cc2C1=O	?	nt	?	nt	-22%	?	?
CC(C)NS(=O)(=O)c1ccc2[nH]c3nc(SCC(=O)Nc4ccc(F)c(F)c4)nnc3c2c1	79µM*	nt	79µM*	nt	-2%	nt	?
Cc1cc(C)cc(NC(=O)CCCn2c3ccccc3c(=O)c3ccccc32)c1	-5%	4%[12.3 µM]	-24%	-23%	4%	-22%	nt
COc1ccccc1/C=C/c1cncc(/C=C/c2ccccc2OC)c1	-19%	nt	8%	nt	-9%	nt	nt
COC1(C(F)(F)F)NC(=O)N(c2ccc(F)cc2)C1=O (stereo not given)	-6%	6%	25%	2%	2%	-11%	nt
COc1cc(/C=C2\SC(=S)N(NC(=O)c3ccccc3O)C2=O)ccc1O	?	nt	14µM*	?	?	?	nt	Pol kappa inh-2=42*
Cc1cc(C)c(C2=CC(=O)C[C@H](c3ccc4c(c3)OCO4)C2)c(C)c1	-2%	1%	12%	nt	-23%	-8%	nt
N#Cc1cc(C(=O)c2ccccc2O)cn(-c2nccs2)c1=O	-29%	8%	-16%	20µM*	-18%	16µM*	67*
NC1=NC(=O)/C(=C/c2cn(CCC(=O)O)nc2-c2ccc(Cl)cc2)S1	-16%	0%	-17%	30%	-17%	14µM*	nt	Pol kappa inh-2=17*
CCc1csc(CNC(=O)C2CCC(=O)N(Cc3cccc(OC)c3)C2)n1 (stereo not given)	nt	nt	nt	nt	nt	-19%	nt
COc1ccc(CNC(=O)c2ccc(Sc3ccc(Cl)cc3)c(NC(C)=O)c2)c(OC)c1	-11%[60.1 µM]	5%	0%	38%	-18%	-23%	nt
O=C(O)CCCC(=O)Nc1ccc(N2CCCC2)cc1	35µM*	-12%	?	-2%	-8%	13µM*	48*
Clc1ccccc1-c1nnc2sc(-c3ccco3)nn12	-20%	5%	256%	-3%	-10%	7%	nt
CC(C)Cn1c(N)c(C(=O)COC(=O)C2Cc3ccccc3CN2S(C)(=O)=O)c(=O)n(C)c1=O (stereo not given)	?	28µM*	45µM*	nt	-13%	22µM*	?	Pol kappa inh-2=?
O=C(CSc1nc2ccccc2c(=O)n1Cc1ccco1)NCc1ccco1	?	nt	32µM*	?	6%	79µM*	?
COCCCNC(=O)c1ccc2c(c1)nc1n2CCCCC1	-4%[60.1 µM]	0%	8%	11%	-6%	-12%	nt
Cc1cc(/C=C\c2nc(O)c([N+](=O)[O-])c(=O)[nH]2)c(C)n1-c1ccccc1	89µM*	nt	28µM*	25µM*	?	22µM*	?
O=c1[nH]n2c(=O)c3c([nH]c2c1N=Nc1cccc(Cl)c1)CCCC3	-15%	-5%	1%	?	-25%	?	76*
COc1ccc(-n2nnc3c(=O)n(CC(=O)N4CCC(C)CC4)cnc32)cc1	10%	0%	17%	-7%	19%	-5%	nt	GALK inh confirm=-5%;GALK redox cs=1%;HEK293 viability=-5%
Cc1ccc(S(=O)(=O)/N=C2/NC(=O)/C(=C/c3ccc(Br)o3)S2)cc1	?	nt	?	?	-16%	22µM*	?
CC1=NN(c2ccccc2)C(=O)/C1=C/c1c(O)n(-c2ccc(F)c(Cl)c2)[nH]c1=O	?	9%	-28%	?	?	28µM*	nt	GALK inh confirm=30µM*;GALK redox cs=5%;HEK293 viability=12%
Cc1ccc(O)c2ncccc12	-3%[19.4 µM]	9%	nt	nt	nt	nt	nt
C=CCn1c(SCc2nc3sc(C(=O)O)c(C)c3c(=O)[nH]2)nnc1-c1ccc(C(C)(C)C)cc1	35µM*	20µM*	?	22µM*	45µM*	7.1µM*	30*	Pol kappa inh-2=12*
COC(=O)c1c(NC(=O)c2nc3ccccc3s2)sc2c1CCN(C(C)=O)C2	8%	1%	52%	8%	-5%	-6%	nt
SMILES	Pol kappa inh-1	TDP1 block	POLI inh	Pol beta inh	FEN1 inhibitor	Pol eta inh-1	Pol eta inh-2	others
CCOC(=O)c1sc2ncn(CC(=O)Nc3cccc(C)c3)c(=O)c2c1C	-9%	3%	7%	3%	-3%	2%	nt
CCn1nc([N+](=O)[O-])c(C(C#N)c2nc3cc(C(F)(F)F)ccc3s2)c(Cl)c1=O (stereo not given)	-10%	12%	?	56µM*	?	89µM*	nt	Pol kappa inh-2=60*
COc1ccc(/C=C2\SC(=O)N(CCCC(=O)Nc3ccc(C(=O)O)cc3)C2=O)cc1	nt	nt	nt	nt	nt	-2%	nt
Clc1ccc(-c2csc(-c3nc(-c4ccc(Br)s4)cs3)n2)cc1	0%	1%	30%	-1%	21%	-13%	nt
Cc1ccc(C)c(Cn2nnc3c(=O)[nH]c(C(=O)NCc4ccco4)nc32)c1	89µM*	5%	22µM*	4%	-16%	32µM*	76*
COc1cc(Br)cc2cc(C(=O)N3CCN(C(=O)c4ccco4)CC3)c(=O)oc12	?	6%	32µM*	1%	-11%	79µM*	85*
COC(=O)c1ccc(CSc2ccc3nnc(-c4ccccn4)n3n2)o1	0%	-2%	19%	-4%	0%	-16%	nt	GALK inh confirm=-7%;GALK redox cs=1%;HEK293 viability=-1%
COc1ccc(N2C(=O)c3ccccc3NC2c2ccc(OC)c(COc3ccc(NC(C)=O)cc3)c2)cc1 (stereo not given)	-5%	3%	-15%	nt	-19%	nt	nt

Assay outcomes (PubChem BioAssay)
